Eya2 phos inh: inhibitors of human Eya2 phosphatase activity. O00167. recombinant Eya2, OMFP fluorescence dephosphorylation (OMFP is methylfluorescein phosphate). Potency, µM (titrated, usually from 76.9 µM), without a hit: at the top dose activity, negative = inhibition, most hits filed as inhibitors. hit rate 0.006% among 330,000. AID 488837; also: potency is read from the fitted curve at half-maximal effect
Target sequence (O00167 whole entry, looked up): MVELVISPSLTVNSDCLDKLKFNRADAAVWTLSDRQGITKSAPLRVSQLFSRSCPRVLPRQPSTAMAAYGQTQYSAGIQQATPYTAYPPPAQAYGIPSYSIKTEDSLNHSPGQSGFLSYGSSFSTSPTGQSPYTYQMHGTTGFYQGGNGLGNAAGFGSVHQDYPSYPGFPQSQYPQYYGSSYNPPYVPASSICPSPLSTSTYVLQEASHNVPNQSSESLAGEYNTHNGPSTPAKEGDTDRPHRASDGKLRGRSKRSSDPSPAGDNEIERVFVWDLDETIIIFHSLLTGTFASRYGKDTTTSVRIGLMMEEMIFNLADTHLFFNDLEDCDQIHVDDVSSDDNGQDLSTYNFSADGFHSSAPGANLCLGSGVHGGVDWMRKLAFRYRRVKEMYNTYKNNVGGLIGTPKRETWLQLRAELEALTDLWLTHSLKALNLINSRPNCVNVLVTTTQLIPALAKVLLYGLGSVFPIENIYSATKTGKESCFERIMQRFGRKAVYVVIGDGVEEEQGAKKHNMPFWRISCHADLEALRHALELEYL
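Eya2 protein (added as 0.2 uM solution) was preincubated with compound for 10 min at ambient temperature in 50 mM HEPES pH 7.5, 50 mM NaCl, 5 uM MgCl2, 0.05% BSA, 1 mM DTT. OMFP (added at 50 uM) then reacted 10 min; fluorescence read at 485/525 nm.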
IDH1 R132H inh: blocks human mutant IDH1 R132H enzyme. O75874. IDH1-R132H enzyme, NADPH consumption, diaphorase/resazurin fluorescence. Potency, µM (highest dose often 76.6 µM), without a hit: top-dose activity change, negative = inhibition, usual class: inhibitors. hit rate 0.093% among 390,000. AID 602179; also: potency is read from the fitted curve at half-maximal effect; nearly all actives have a fitted effect of over 65% in size
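IDH1-R132H (0.5 ug/mL dispensed) in pH 7.5 Tris buffer was preincubated 30 min with compound, then given a substrate mix of 0.016 mM NADPH and 2 mM alpha-KG for 80 min at room temperature; remaining NADPH was read by diaphorase/resazurin fluorescence.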
TrxR1 substrate: rat thioredoxin reductase 1 substrate activity; Potency, µM (series often up to 114 µM), for the others: top-dose activity change, negative = substrate turnover; purified TrxR1 substrate turnover, NADPH consumption readout; O89049; AID 588456; hit rate 0.01% among 390,000; also: potency is read from the fitted curve at half-maximal effect; nearly all actives have a fitted effect of over 50% in size
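Rat TrxR1, dispensed at 90 nM, was prereduced with 400 uM NADPH (final) for 5 min at ~22 deg C, then incubated with compound 15 min before 400 uM selenite. A first-read NADPH fluorescence drop versus no-compound background flagged substrates.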
rTrxR1 inhibitor: rat TrxR1 inhibition; hit rate 1% among 390,000; recombinant rTrxR1, NADPH fluorescence consumption, selenite substrate; Potency, µM (top dose mostly 114 µM), for the others: at the highest dose activity change, negative = inhibition, actives largely listed as inhibitors; AID 588453; also: potency is read from the fitted curve at half-maximal effect; nearly all actives have a fitted effect of over 65% in size
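Rat TrxR1 (90 nM in the dispensed reagent) was pre-reduced with 400 uM NADPH for 5 min at room temperature, then incubated with compound for 15 min. After 400 uM selenite was added, NADPH fluorescence (Ex 340/Em 450 nm) was followed for 8 min.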
Coupling enz: coupling enzyme interference in Giardia aldolase counter-screen. coupling enzyme system counterscreen, AmpLite Red fluorescence. activity change, negative = inhibition, % at 58.2 µM, hits read low. hit rate 0.67% among 290,000; in the data active = activity change below about -30%
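Final compound at 57.5 uM, incubated 10 min at RT with coupling enzyme reagent (glyceraldehyde-3-phosphate), then 20 min with substrate and AmpLite Red detection. Fluorescence read at 525/598 nm; tests interference with the coupling assay, not aldolase inhibition.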
* hit, by the source's call; i = inactive; ? = inconclusive; . = no result shown; ! = not active in a repeat; [ ] = dose if it differs, or a comment. Compounds with a hit are over-represented: about 1.5% of the library has one in this group of screens. Unless noted, calls follow the shape of the dose curve; as a rule, active = well fitted curve in the direction sought with a large enough effect; inconclusive = small, poorly fitted or top-dose-only effect, or another doubt; inactive = no such curve, though single readings can be large; an effect the other way counts as inactive or inconclusive. % is scaled to controls: 0 for no effect and ±100 for the full control effect.

SMILES | Eya2 phos inh | IDH1 R132H inh | TrxR1 substrate | rTrxR1 inhibitor | Coupling enz
Cc1ccc(NN2C(=O)C=C(c3ccccc3)C2=O)cc1 | -6% | -1% | -4% | 6.3µM* | 3
NS(=O)(=O)c1cc(C(=O)OCC(=O)Nc2ccccc2[N+](=O)[O-])ccc1Cl | 4% | -1% | 3%[57.1 µM] | -2%[57.1 µM] | 3
O=C(CSCC(=O)OCn1nnc2ccccc2c1=O)Nc1ccc(Cl)cc1 | 7% | 7% | 1% | 18µM* | -1
Cc1ccc(S(=O)(=O)N2CCN(c3nc(-c4ccc(CN5CCOCC5)s4)nc4ccccc34)CC2)cc1 | . | . | 8% | 12% | .
Nc1ccc(O)cc1 | . | . | ? | 14µM* | .
O=C(CCC(=O)Nc1ccc(F)cc1)N/N=C/c1cccc(Br)c1 | -12% | 48% | 10% | 33% | -31*
O=C(Cc1cccs1)N/N=C/C=C/c1ccco1 | 4% | 5% | -14% | 45µM* | -9
Cc1ccc(Nc2c(-c3ccc(C)o3)nc3ccccn23)cc1 | . | . | 114% | ? | .
O=C(CCN1CCC2CCC(C2)C1)c1ccc(F)cc1 (centres undefined) | . | -7% | 7%[11.4 µM] | 1.6µM* | .
CCOC(=O)c1c(-n2cnnn2)sc2c1CCCC2 | ? | -2% | 40% | 26% | 3
COc1ccc(OC)c(/C=C2\C=Cc3ccccc32)c1 | . | . | 5% | 5.6µM* | .
CCc1nnc(NS(=O)(=O)c2ccc(NC(=S)NC(=O)c3ccc(F)cc3)cc2)s1 | 3% | -13% | -3% | 18µM* | 8
CCOCCCNC1=C(Cl)C(=O)c2ccccc2C1=O | 0% | -1% | -20% | 7.1µM* | -24
O=C(O)CN1C(=O)/C(=C\c2ccc(OC(=O)c3ccco3)cc2)SC1=S | 1% | -3% | -4%[57.1 µM] | -7%[57.1 µM] | 10
CCN(CC)c1cc(NCCO)c([N+](=O)[O-])c2nonc12 | -4% | 1% | -13% | -11% | -8
Cc1cc(N=Cc2c(O)ccc3ccccc23)no1 | 3% | 23% | 3% | 3% | -43*
CCC[C@H]1COCCS(=O)(=O)N1Cc1cccc(F)c1 | . | . | -1% | 19% | .
Cc1ccc(N2C(=O)c3n[nH]c(C)c3C2c2ccccc2Cl)cc1 (centres undefined) | . | -12% | -5% | 4% | .
COc1ccc(C(=O)c2ccc(Cl)cc2)c2ccccc12 | 6% | 6% | -18% | 14%[57.1 µM] | -2
O=c1[nH]c(Nc2ccccc2Cl)cc2ccccc12 | . | 8% | 31% | 39% | .
CC(C)Oc1ccc(C(=O)CCN2CCOCC2)cc1 | . | 3% | 5% | 3.5µM* | .
CC1(C)CC(=O)C=C(NC2=CC3OC(c4ccccc4)OCC3OC2=O)C1 (centres undefined) | -16% | 5% | -7% | 16µM* | 1
CCCCc1nc2c(c3c1C[C@H](C)OC3)CN(S(=O)(=O)c1ccccc1C(=O)OC)CC2 | . | . | . | . | -1
O=C(Nc1cccc2cccnc12)OC(Cl)(Cl)Cl | . | . | 1% | -21% | .
O=C1N=C(N2CCOCC2)S/C1=C/c1ccc(-c2ccccc2Cl)o1 | 3% | -1% | -16% | -16% | 0
SMILES | Eya2 phos inh | IDH1 R132H inh | TrxR1 substrate | rTrxR1 inhibitor | Coupling enz
O=C(NCc1ccccn1)c1ccc(CS(=O)(=O)Cc2ccc(Cl)cc2)o1 | -10% | 1% | 2% | ? | -1
CC1CC(C)CN(C(=O)c2ccc(-c3ccc([N+](=O)[O-])cc3)o2)C1 (centres undefined) | -18% | -2% | -1% | 18µM* | .
CN(C)c1ccc2c(O)cc(=O)n(C)c2c1 | 6% | 7% | 141% | 73% | -37*
CCCN1CNc2c(c(=O)[nH]c(=S)n2CCc2ccc(C)cc2C)C1 | . | . | 3% | -13% | .
O=C1Cc2ccccc2C(=O)N1c1ccccc1 | -6% | 5% | 4% | ? | -1
COc1cc(C(C2C(=O)CC(C)(C)CC2=O)C2C(=O)CC(C)(C)CC2=O)ccc1OC(C)=O | . | 5% | 7%[57.1 µM] | ? | .
COc1ccc(C(C(=O)NC2CCCCC2)N(C(=O)c2snc(C(N)=O)c2N)c2ccc(OC)cc2OC)cc1 (centres undefined) | -7% | -27% | 26% | 35% | -1
C/C(=C\C[Si](C)(C)C)CC[C@H](O)C1=CCCCC1=O | . | . | . | . | -1
COc1ccccc1N1CCN(C(c2cc3cc(C)ccc3[nH]c2=O)c2nnnn2C2CCCC2)CC1 (centres undefined) | 12% | 6% | 9%[57.1 µM] | -22%[57.1 µM] | -15
O=C(CN1CCCN(S(=O)(=O)c2ccc(Br)cc2)CC1)Nc1cccc(C(F)(F)F)c1 | . | 1% | -7% | 50µM* | .
N#Cc1c(NC(=O)c2ccccc2Cl)n(Cc2ccccc2)c2nc3ccccc3nc12 | 3% | 4% | -10% | -6% | -39*
C=C(C(C)=O)C(O)c1cccc(Br)c1 (centres undefined) | . | . | . | . | 2
COc1ccc(C(O)(CCc2ccccc2)CCN2CCCCC2)cc1 (centres undefined) | -4% | 0% | 7%[57.1 µM] | 8.9µM* | 4
O=C(NCc1ccco1)c1cccc2c1C(=O)c1ccc(/C=C/c3ccccc3)cc1S2(=O)=O | -7% | -8% | -2%[57.1 µM] | 22µM* | .
CN(C)C=Nc1c(Br)cc(Br)c2nonc12 | 20% | 11% | -4%[57.1 µM] | -6%[57.1 µM] | -43*
COc1cc2c(C#N)c(N3CCOCC3)nc(N)c2c(N)n1 | 6% | 1% | 153% | 23% | -52*
CCOc1ccc(CN(C)C(=O)CCl)cc1 | -4% | -2% | 13%[57.1 µM] | 18µM* | 1
O=[N+]([O-])C(=C1SCCS1)C(=C(Cl)Cl)N1CCCCC1 | -1% | 15% | 0%[57.1 µM] | 2%[57.1 µM] | 5
CCN1CCN(C(=O)C(C)Nc2cc(Cl)c(OC)cc2OC)CC1 (centres undefined) | 17% | 12% | -11%[57.1 µM] | 26%[57.1 µM] | -43*
CC1(C)CC2(CC(c3ccc(F)cc3)c3ccc(O)cc3O2)NC(=S)N1 (centres undefined) | 12% | -8% | -7% | 3% | 0
CC(=O)OCC1OC(Oc2cc(OC(C)=O)c3c(=O)cc(-c4ccc(OC(C)=O)cc4)oc3c2)[C@@H](OC(C)=O)C(OC(C)=O)C1OC(C)=O (some centres undefined) | . | . | . | . | 0
Cc1ccc(C(=O)NC2CCN(CCCC(=O)c3ccc(F)cc3)CC2)cc1 | 1% | 8% | 6% | 2%[57.1 µM] | -1
CCCCCCCCCCC1=C(C)C(=O)C(OC)=C(OC)C1=O | . | . | . | . | -44*
COC(=O)/C(=C\c1ccc([N+](=O)[O-])o1)NC(=O)c1ccccc1 | -6% | 4% | -15% | 32µM* | -2
O=C1C(c2c(O)[nH]c3ccccc23)=Nc2ccccc21 | -7% | 0% | 5% | 8% | 2
Cc1cc(=O)oc2cc(O)ccc12 | . | 5% | i | 50µM* | -5

Screening data: PubChem, National Center for Advancing Translational Sciences (NCATS)
